Compound activity: PubChem, National Center for Advancing Translational Sciences (NCATS)
HEK cytotox: HEK 293 cell cytotoxicity | HEK 293 viability, ATP luminescence (CellTiter-Glo), 48-72 h | Potency, µM (top dose mostly 115 µM), most hits filed as inhibitors | 94,000 tested, 6.6% active; further: nearly all actives have a fitted effect of over 60% in size
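HEK 293 cells seeded at 250 cells/well were exposed to compound for 48 or 72 hr at 37 degree Celsius. Viability taken as ATP content by CellTiter-Glo luminescence.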
3T3 cytotox: cytotoxic compounds in NIH 3T3 cells. 94,000 tested, 4.3% active. AID 1345082. Potency, µM (top dose mostly 96.7 µM), actives largely listed as inhibitors. NIH 3T3 viability, CellTiter-Glo ATP luminescence, 48-72 h; further: nearly all actives have a fitted effect of over 55% in size
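NIH 3T3 cells at 400 cells/well received 23 nL of compound by pintool and were incubated 48 or 72 h at 37 °C. Viability was read as ATP-coupled CellTiter-Glo luminescence.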
FLuc inh: Photinus pyralis luciferase inhibition; purified P. pyralis luciferase, luminescence, biochemical; Potency, µM (series often up to 115 µM), actives largely listed as inhibitors; 76,000 tested, 2.5% active; further: nearly all actives have a fitted effect of over 65% in size
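FLuc 10nM, D-luciferin 10uM, ATP 10uM, Mg acetate 10mM, Tris acetate pH 7.5, Tween/BSA; cpd qHTS; enzyme added last; CCD luminescence.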
hNpr1 antagonist: human Npr1 receptor antagonism; AID 1347048; HEK293 hNpr1 GloSensor cGMP, ANP-stimulated luminescence; Potency, µM (doses to about 46.3 µM), actives largely listed as inhibitors; 76,000 tested, 1.6% active; calls by dose curve; further: nearly all actives have a fitted effect of over 60% in size
Target sequence (P16066 whole entry, looked up): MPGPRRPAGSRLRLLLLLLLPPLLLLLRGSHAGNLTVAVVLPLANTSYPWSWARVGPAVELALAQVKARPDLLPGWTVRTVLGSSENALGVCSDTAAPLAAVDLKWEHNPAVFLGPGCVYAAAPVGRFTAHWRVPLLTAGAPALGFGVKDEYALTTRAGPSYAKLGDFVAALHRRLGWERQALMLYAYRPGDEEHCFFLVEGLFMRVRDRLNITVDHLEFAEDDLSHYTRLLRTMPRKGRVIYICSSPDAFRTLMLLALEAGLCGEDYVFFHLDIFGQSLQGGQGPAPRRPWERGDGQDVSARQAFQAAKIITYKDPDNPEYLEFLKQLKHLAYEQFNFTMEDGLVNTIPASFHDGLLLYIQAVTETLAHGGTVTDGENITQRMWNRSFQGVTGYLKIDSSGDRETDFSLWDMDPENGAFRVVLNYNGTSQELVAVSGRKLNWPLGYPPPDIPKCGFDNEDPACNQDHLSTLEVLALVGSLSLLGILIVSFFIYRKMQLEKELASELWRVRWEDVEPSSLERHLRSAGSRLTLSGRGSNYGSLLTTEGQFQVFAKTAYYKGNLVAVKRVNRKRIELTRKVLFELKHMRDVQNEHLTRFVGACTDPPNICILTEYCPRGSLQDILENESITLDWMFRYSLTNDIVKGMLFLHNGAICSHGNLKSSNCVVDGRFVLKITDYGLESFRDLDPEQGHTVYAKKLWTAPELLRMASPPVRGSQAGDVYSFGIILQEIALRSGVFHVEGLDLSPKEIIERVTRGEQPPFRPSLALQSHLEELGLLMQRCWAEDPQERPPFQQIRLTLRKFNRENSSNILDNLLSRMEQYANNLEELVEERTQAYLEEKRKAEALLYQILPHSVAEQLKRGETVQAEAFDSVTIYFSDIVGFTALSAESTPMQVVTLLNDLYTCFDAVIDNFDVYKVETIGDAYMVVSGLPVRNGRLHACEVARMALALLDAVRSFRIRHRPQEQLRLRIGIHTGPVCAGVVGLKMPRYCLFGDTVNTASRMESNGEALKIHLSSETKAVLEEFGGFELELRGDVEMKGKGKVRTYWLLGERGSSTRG
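Compound pre-incubated 30 min at room temperature on GloSensor-loaded HEK293 cells stably carrying hNpr1 and the pGS-40F cGMP biosensor. Stimulation uses hNppA at 0.1 nM final; luminescence is taken at baseline and 20 min post-agonist.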
Hits are given with their value; – = inactive; ? = inconclusive; · = no result given. Only some compounds are listed: those with a hit (about 11% of all), similar ones and a draw of the others. Unless noted, the call rests on the fitted dose curve; in most records, active means well fitted curve in the direction sought with a large enough effect; inconclusive means small, poorly fitted or top-dose-only effect, or another doubt; inactive means no such curve, though single readings can be large; an effect the other way counts as inactive or inconclusive.

SMILES	HEK cytotox	3T3 cytotox	FLuc inh	hNpr1 antagonist
O=C1Nc2ccccc2CN(Cc2ccc(Cl)cc2)C12CCNCC2	20µM	14µM	–	–
COc1ccc(NC(=O)N2CCCC(Cc3nncn3C)C2)cc1 (stereo not given)	–	–	–	–
COc1ccccc1Cn1c(=O)c(C(=O)N2CCN(C(=O)c3ccccc3)CC2)nc2cccnc21	–	–	·	·
COc1ccc(-c2noc(-c3nc(-c4cc(OC)c(OC)c(OC)c4)no3)n2)cc1	–	–	–	–
COc1cccc(-c2ccc(S(=O)(=O)N3CCSCC3)cc2)n1	45µM	?	–	–
CN(CCCN1CCCCCC1)c1nc(-c2ccncc2)nc2c1cnn2C	?	31.6µM	–	–
COc1ccc(-c2ccc3ncc(Nc4ccnc(N5CCOCC5)c4)n3n2)cc1OC	?	45µM	?	–
CNC(=O)c1cc(C2CC2)nc2onc(C3CCN(C(C)=O)CC3)c12	–	–	·	·
O=C(Nc1cccc(C(F)(F)F)c1)N[C@H]1CO[C@H]2[C@@H]1OC[C@@H]2n1cc(CC2CCCCC2)nn1	40µM	?	–	?
COCC(=O)N1CCN(c2ccc3nnc(-c4ccccc4)n3n2)CC1	–	–	·	·
Cc1cc(OCC(=O)O)c(C)c2c1CC[C@@H]([C@H](C)C(=O)NCc1ccccc1)C2	–	79µM	–	–
COc1cccc(CC(=O)N2CCC3(CC2)OC(=O)N(Cc2ncccn2)C3(C)c2ccccc2)c1 (stereo not given)	–	?	–	–
OC(c1nc(Nc2ccc(Cl)cc2)n[nH]1)C1CC1 (stereo not given)	?	?	22µM	–
O=C(NCc1cccnc1)c1ccc2nnc(-c3cc(C(F)(F)F)cc(C(F)(F)F)c3)n2c1	–	–	·	·
Cc1nn(-c2ccccc2)c2c1C(C(C)C)N(C1CCN(C(=O)c3ccccc3)CC1)C2=O (stereo not given)	45µM	?	·	·
CC(C)NC(=O)N(C1CC1)C1CCOC2(CCN(C(=O)c3ccco3)CC2)C1 (stereo not given)	–	–	·	·
Cc1ccc(-c2cnc([C@@H]3COCCN3Cc3cn(C)c4ccccc34)[nH]2)cc1	56µM	?	–	?
Cc1noc(C)c1CCC(=O)N1CCC2(CC1)CC(CCOCC1CC1)CCO2 (stereo not given)	–	–	·	·
COc1ccccc1-c1nc2cnccn2c1NCCC(=O)N1CCc2ccccc21	20µM	?	–	–
COc1ccccc1CC(=O)N1CCC2(CC1)N=C(c1ccc(Cl)cc1)NO2	45µM	?	–	?
O=C(c1nnc(COc2cccc(N3CCOCC3)c2)n1Cc1ccccc1)N1CCC[C@@H]1c1ccc(Br)cc1	?	?	–	?
Cc1ccc([S+](=O)([O-])NC2CCN(Cc3cccc(-c4ccc(F)c(F)c4)c3)CC2)cc1	22µM	16µM	·	·
O=C(C1CC1)N1CCN(c2nccc(Nc3ccccc3F)n2)CC1	63µM	?	·	·
Cc1ncccc1C(=O)N1CCC2(CC1)CC(N(Cc1ccc(F)cc1)C1CC1)CCO2 (stereo not given)	?	–	–	–
CNC(=O)c1cc(C)nc2onc(C3CCN(C(=O)c4ccccc4F)CC3)c12	–	–	·	·
SMILES	HEK cytotox	3T3 cytotox	FLuc inh	hNpr1 antagonist
COc1ccc(NC(=O)Cn2ccn3nc4c(c3c2=O)CC(C)CC4)cc1Cl (stereo not given)	–	–	–	–
Cc1ccc(C(=O)N(CC(C)C)CC2CN(C(=O)Nc3cccc(Cl)c3)CCO2)cc1 (stereo not given)	39.8µM	?	–	–
Fc1ccc(-c2ccc3ncc(Nc4ccc5c(c4)OCCO5)n3n2)cc1	?	?	?	–
CC(C)(C)C(=O)N1CCN(C(=O)c2nc3cccnc3n(CCc3ccccc3)c2=O)CC1	–	–	·	·
c1ccc(OCC2CN(Cc3ccc4[nH]ccc4c3)CC23CN(c2ccccc2)C3)cc1 (stereo not given)	28µM	25µM	–	?
CC(=O)N1CCN(C(=O)c2ccc3nnc(C4CC4)n3c2)CC1	–	–	·	·
CC1(COc2ccc3[nH]ccc3c2)COc2ccc(C(=O)Nc3cccnc3)cc2N1 (stereo not given)	100µM	89µM	–	?
O=C(NCc1ccccc1F)c1nc2sccn2c1-c1ccc(C(F)(F)F)cc1	32µM	?	·	·
COc1ccc(C(=O)N[C@H]2C[C@@H](Cc3cc(-c4ccccc4)on3)C2(C)C)cc1	45µM	50µM	?	?
O=C(NCc1ccccc1)c1nc2sccn2c1-c1ccc(C(F)(F)F)cc1	40µM	?	·	·
O=C(c1cc2ccccc2[nH]1)N1CCC2(CC1)CN(c1ncccn1)CC2CO (stereo not given)	79µM	?	–	–
Cc1ccc(C(=O)N2CCC3(CC2)NC(=O)N(c2ccccc2Cl)N3)cc1	?	?	–	–
O=C1CCN(C(=O)c2ccccc2)CCCC(C(=O)N2CCN(Cc3ccccc3F)CC2)CCN1 (stereo not given)	–	–	–	–
CC(=O)NC(CO)C(=O)N1CCc2onc(-c3cccc4ccccc34)c2C1 (stereo not given)	–	–	–	–
COCCn1c(=O)c(C(=O)N2CCN(C(=O)NC3CCCC3)CC2)nc2cccnc21	–	–	·	·
CC1(c2ccccc2)N(Cc2cccnc2)C(=O)OC12CCN(C(=O)c1ccc(Oc3ccccc3)cc1)CC2 (stereo not given)	25.1µM	?	–	–
O=C(c1cc(-c2cc(Cl)cc(Cl)c2)c2cccn2n1)N1CCOCC1	?	35.5µM	·	·
c1ccc(Oc2cc3c(cn2)NCCN(Cc2ccsc2)C3)cc1	?	–	–	–
O=C(Cc1cccc(Cl)c1)NC1CCCN(c2ccnc3ccnn23)C1 (stereo not given)	?	–	·	·
COc1ccc(NC(=O)c2cc(-c3ccc[nH]3)n[nH]2)cc1	–	–	13µM	–
O=C(c1ccc2nc(-c3cccnc3)oc2c1)N1CCCCC1	–	–	·	·
O=C1CC2(CCN(C(=O)C3CCN(C(=O)c4ccc(Cl)nc4)CC3)CC2)Oc2ccccc2N1	–	–	·	·
CCc1cccc2c(C(CC(=O)NCCc3ccc(OC)c(OC)c3)c3cccc(F)c3)c[nH]c12 (stereo not given)	28.2µM	?	–	–
O=C(Cc1ccccc1)N1CCC[C@H]1c1nc(-c2ccccc2Cl)no1	?	–	–	–
O=C(c1nc2cccnc2n(Cc2ccccc2)c1=O)N1CCN(c2ncccn2)CC1	–	–	·	·
O=C(NCc1ccc(F)cc1)c1ccc2nnc(-c3cc(C(F)(F)F)cc(C(F)(F)F)c3)n2c1	?	35.5µM	·	·
CN1CCCCCC(O)c2cc(C(=O)NCCCc3ccccc3)ccc21 (stereo not given)	?	?	–	–
COCCOc1cc(C)c2c(c1C)C[C@H]([C@H](C)C(=O)NC1CCCC1)CC2	?	?	–	–
CCn1cnnc1CC1CCCN(C(=O)NCc2ccccc2)C1 (stereo not given)	–	–	·	·
